The source of these data is PubChem BioAssay (NCATS).

Inconclusive results are not listed. The source made the active and inactive calls. Calls follow the shape of the dose curve; as a rule, active = well fitted curve in the direction sought with a large enough effect; inconclusive = small, poorly fitted or top-dose-only effect, or another doubt; inactive = no such curve, though single readings can be large or run the other way.

Glucagon-like peptide 1 receptor (Homo sapiens), sequence (P43220 whole entry, looked up): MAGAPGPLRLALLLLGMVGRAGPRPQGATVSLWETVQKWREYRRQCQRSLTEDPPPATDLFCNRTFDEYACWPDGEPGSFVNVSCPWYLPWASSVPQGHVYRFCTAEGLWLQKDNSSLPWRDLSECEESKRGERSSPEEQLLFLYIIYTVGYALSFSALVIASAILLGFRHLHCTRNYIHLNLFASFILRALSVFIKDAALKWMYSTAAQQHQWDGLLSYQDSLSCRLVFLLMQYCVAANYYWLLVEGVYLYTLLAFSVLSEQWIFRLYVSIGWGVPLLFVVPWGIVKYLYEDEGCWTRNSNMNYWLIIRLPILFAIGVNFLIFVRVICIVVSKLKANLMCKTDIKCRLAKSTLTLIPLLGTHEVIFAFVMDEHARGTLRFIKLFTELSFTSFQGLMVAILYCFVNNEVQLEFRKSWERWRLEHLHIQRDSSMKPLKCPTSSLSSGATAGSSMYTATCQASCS

For this experiment, the target named is Glucagon-like peptide 1 receptor (Homo sapiens) (UniProt P43220). The experiment is described as follows: qHTS of GLP-1 Receptor Agonists: LOPAC Validation (AID 624148).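 Also: higher luminescence signal means agonism.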 Particulars: GLP-1R agonist cell assay; series mostly up to 46.1 µM. Summed up:
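HEK293 cells stably co-expressing GLP-1R and a cAMP-responsive luciferase reporter, plated 12 hours before compound, then incubated 4-6 hr at 37 deg C. Luminescence read 12 min after detection reagent.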
Regarding `NC(=O)c1ncn([C@@H]2O[C@H](CO)[C@@H](O)[C@H]2O)c1O`, the result was inactive.

Turning to `CC(C)(C)c1ccc(C(=O)CCCN2CCC(OC(c3ccccc3)c3ccccc3)CC2)cc1`, the molecule was called inactive.

Turning to `N[C@@H](COP(=O)(O)O)C(=O)O`, the result was inactive.

Consider `CCN(CC)CC(=O)Nc1c(C)cccc1C`, for which the call was inactive.

In the case of `Cc1cccc(C)c1NC(=O)C(C)N` (configuration not stated), the molecule was classed as inactive.

For the molecule `CSc1ccc(C(=O)c2[nH]c(=O)[nH]c2C)cc1`, the result was inactive.

With `Brc1c(NC2=NCCN2)ccc2nccnc12`, the call was inactive.

On to `CCC(=O)c1ccc2c(c1)N(CCCN(C)C)c1ccccc1S2`, for which the result was inactive.

For the molecule `CCn1cc(C(=O)O)c(=O)c2cc3c(cc21)OCO3`, the molecule was called inactive.

For the molecule `CC(C(=O)O)c1ccc(CC2CCCC2=O)cc1` (configuration not stated), the outcome was inactive.

On to `NC(Cc1ccc(Cl)cc1)C(=O)O` (configuration not stated), for which the result was inactive.

For `CCO/C([O-])=N/c1c[n+](N2CCOCC2)no1`, the call was inactive.

Consider `CC1=C(C)C(=O)C(CCCCC#CCCCC#CCO)=C(C)C1=O`, for which the molecule was classed as inactive.

Turning to `CCc1c(C)[nH]c2c1C(=O)C(CN1CCOCC1)CC2` (configuration not stated), the result was inactive.

As for `CCN(Cc1ccncc1)C(=O)C(CO)c1ccccc1` (configuration not stated), the call was inactive.

Take `CC(N=C(NC#N)Nc1ccncc1)C(C)(C)C` (configuration not stated): the molecule was classed as inactive.

In the case of `COC(=O)C1=C(C)NC(C)=C(C(=O)OCCN(C)Cc2ccccc2)C1c1cccc([N+](=O)[O-])c1` (configuration not stated), the call was inactive.

Regarding `Cc1ccc(Cl)c(Nc2ccccc2C(=O)O)c1Cl`, the outcome was inactive.

`FC(F)(F)c1ccccc1-n1ccnc1`: the molecule was called inactive.

`CNCCCN1c2ccccc2CCc2ccccc21`: the call was inactive.

As to `CC(C)COCC(CN(Cc1ccccc1)c1ccccc1)N1CCCC1` (configuration not stated), the outcome was inactive.

On to `CCOC(=O)c1cnc2c(cnn2CC)c1NN=C(C)C`, for which the molecule was classed as inactive.
